Screens as filed in PubChem.
In the library only some 0.54% were active in any assay of this set; here they are far more common.
CXXC DNA block: MLL CXXC-DNA interaction inhibition; Q03164; MLL-CXXC / FITC-HOXA9 DNA fluorescence polarization; Potency, µM (highest dose often 115 µM), hits mostly inhibitors; 0.037% of 290,000 active; AID 2662; active = well fitted inhibition curve with a large enough effect in the polarisation, with a control signal flat, not every such curve was filed as active; inconclusive = small, poorly fitted or top-dose-only effect, or effect the other way, or a change in a side signal; inactive = no such curve, though single readings can be large or run the other way; the % refers to the polarisation
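Steps: dispense CXXC domain solution (7 uM) → pin compounds or unlabeled HOX-A9 DNA control → 5 min ambient → add FLSN-HOX-A9 solution (50 nM) → spin → 30 min ambient → fluorescence polarization. Tris pH 7.5/NaCl/DTT/BSA buffer.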
LDHA inh: LDHA (human) enzyme inhibition; 0.15% of 480,000 active; activity change, % (values are at about 110 or 230 µM); P00338; purified LDHA, NADH/diaphorase-resazurin fluorescence; stronger effect = lower value; AID 1347041; in the data active = activity change below about -30%; inconclusive = mostly about -25% to -30%
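Human LDH5 (2 nM) was incubated with 0.06 mM NADH and 0.2 mM pyruvate for 5 min at room temperature in Tris pH 7.4. Remaining NADH was coupled through diaphorase/resazurin, and resorufin fluorescence was read at 0 and 20 min.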
pAkt inh: inhibitors of Akt phosphorylation; 0.32% of 360,000 active; Neuro2A IGF-stimulated pAkt S473 HTRF, 20 min; stronger effect = lower value; AID 651550; activity change, % for hits at 50 µM; in the data active = activity change below about -80%; inconclusive = mostly about -51% to -80%
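Neuro2A cells (4,500/well, DMEM with 0.5% FBS) were treated with compound at a single 50 µM final concentration, stimulated with 6 nM IGF for 20 min at 37 °C, and lysed. Phospho-Akt Ser473 was read by HTRF as 665/615 ratio ×10^4.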
IDH1 R132H inh: inhibitors of human mutant IDH1 R132H | Potency, µM (titrated, usually from 76.6 µM), most hits filed as inhibitors | 0.093% of 390,000 active | AID 602179 | IDH1-R132H enzyme, NADPH consumption, diaphorase/resazurin fluorescence; also: nearly all actives have a fitted effect of over 65% in size
Target sequence (O75874 whole entry R132H, stated change not applied): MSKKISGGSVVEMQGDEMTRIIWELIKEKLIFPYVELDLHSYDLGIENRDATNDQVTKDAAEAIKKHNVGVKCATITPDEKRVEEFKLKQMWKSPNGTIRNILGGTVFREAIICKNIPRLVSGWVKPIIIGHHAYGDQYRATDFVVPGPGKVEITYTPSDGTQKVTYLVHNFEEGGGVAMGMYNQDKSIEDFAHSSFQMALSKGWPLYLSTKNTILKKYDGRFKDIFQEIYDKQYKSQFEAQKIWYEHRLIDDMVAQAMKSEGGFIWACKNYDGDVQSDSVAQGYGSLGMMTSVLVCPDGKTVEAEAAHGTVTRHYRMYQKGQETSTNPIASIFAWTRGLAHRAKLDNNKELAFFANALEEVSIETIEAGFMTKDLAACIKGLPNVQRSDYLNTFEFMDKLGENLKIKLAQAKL
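IDH1-R132H (0.5 ug/mL) preincubated 30 min with compound, then NADPH (0.016 mM) and alpha-KG (2 mM) added; 80 min at RT, pH 7.5. Remaining NADPH coupled via diaphorase/resazurin to fluorescence (540/590 nm); concentration-response curves normalized to no-enzyme control.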
Menin MLL FP TR: inhibitors of human menin-MLL interaction, mutant MLL peptide | O00255 | Menin + Texas Red MLL mutant peptide, fluorescence polarization | Potency, µM (top dose mostly 61.6 µM), hits mostly inhibitors | 0.23% of 270,000 active; active = well fitted inhibition curve with a large enough effect in the polarisation, with a control signal flat, not every such curve was filed as active; inconclusive = small, poorly fitted or top-dose-only effect, or effect the other way, or a change in a side signal; inactive = no such curve, though single readings can be large or run the other way; the % refers to the polarisation
Menin-MLL FL inh: displaces fluorescein MLL peptide from human menin | Fluorescence polarization, fluorescein-MLL peptide displacement from menin | FP activity change, % at 61.4 µM | 290,000 tested, under 10 active | AID 1766; active = well fitted curve in the direction sought with a large enough effect in the polarisation, not every such curve was filed as active; inconclusive = small, poorly fitted or top-dose-only effect, or effect the other way, or a change in a side signal; inactive = no such curve, though single readings can be large or run the other way; the % refers to the polarisation
Resorufin autofl: autofluorescence interference, mutant IDH1 hit counter-screen; shares compounds with IDH1 R132H inh; Resorufin detection reagent fluorescence interference, cell-free; inhibition of signal, % at 51.2 µM; 750 tested, under 10 active; AID 623980
IDH1 WT: wild-type IDH1 (human) inhibition counterscreen; shares compounds with IDH1 R132H inh; WT IDH1 enzyme, NADPH diaphorase/resazurin fluorescence; Potency, µM (top dose mostly 115 µM), actives largely listed as inhibitors; 9% of 750 active; also: nearly all actives have a fitted effect of over 55% in size
Target sequence (O75874 whole entry, looked up): as the sequence (O75874 whole entry R132H, stated change not applied) above, with H132R counted along it
IDH1 R132H conf: confirmation of human mutant IDH1 inhibitors; AID 624002; shares compounds with IDH1 R132H inh; IDH1 R132H enzyme, NADPH diaphorase/resazurin fluorescence; 83% of 750 active; Potency, µM (top dose mostly 76.6 µM), usual class: inhibitors; also: nearly all actives have a fitted effect of over 50% in size
A number is an active result; i = inactive; ? = inconclusive; nt = no result shown. Unless noted, calls follow the shape of the dose curve; as a rule, active = well fitted curve in the direction sought with a large enough effect; inconclusive = small, poorly fitted or top-dose-only effect, or another doubt; inactive = no such curve, though single readings can be large; an effect the other way counts as inactive or inconclusive.

SMILES | CXXC DNA block | LDHA inh | pAkt inh | IDH1 R132H inh | Menin MLL FP TR | Menin-MLL FL inh | Resorufin autofl | IDH1 WT | IDH1 R132H conf
COc1ccc(-c2coc3cc(OC(C)=O)ccc3c2=S)cc1 | nt | i | i | 46µM | nt | nt | i | i | ?
Cc1ccc(N(C(=O)c2snc(C(N)=O)c2N)C(C(=O)NC2CCCC2)c2ccc(C)o2)cc1 (configuration not stated) | i | i | i | ? | i | i | i | i | 20µM
O=C(O)CCCCCN1C(=O)/C(=C/c2cn(-c3ccccc3)nc2-c2cccs2)SC1=S | nt | i | i | ? | nt | nt | i | i | 35µM
CCn1c2ccccc2c2c3ncc4cccn4c3ccc21 | ? | i | i | ? | ? | ? | i | 44.7µM | 14.1µM
O=C(NC1CCCCC1)C(c1ccccc1F)N(Cc1ccco1)C(=O)Cn1nnc2ccccc21 (configuration not stated) | i | i | nt | ? | i | i | i | i | 11.2µM
CCN1C(=O)[C@H]2[C@@H](c3ccc(-c4ccc(OC)cc4)c(OC)c3)N3CCCC[C@@]3(C(=O)OC)[C@H]2C1=O | nt | i | i | ? | nt | nt | i | i | 13µM
COc1ccccc1NC(=O)c1cnn(-c2ccccc2)c1-n1cccc1 | nt | i | nt | i | nt | nt | nt | nt | nt
Cc1ccc(NC(=O)c2csc3c2CCCC3)c(C)c1 | nt | i | nt | nt | nt | nt | nt | nt | nt
CCn1c2ccccc2c2cc(C3C(C#N)=C(N)Oc4n[nH]c(COC)c43)ccc21 (configuration not stated) | i | i | nt | 52µM | ? | i | i | i | 20µM
Cc1ccccc1C(C(=O)NCc1ccco1)N(CC1CCCO1)C(=O)Cn1nnc2ccccc21 (configuration not stated) | i | i | i | ? | i | i | i | i | 39.8µM
CSC1=NC(=O)/C(=C\c2cccc3ccccc23)S1 | ? | i | i | 58µM | i | i | i | 71µM | 22µM
O=C(NC1CCSc2ccccc21)c1cc2c(s1)CCC2 (configuration not stated) | nt | i | nt | nt | nt | nt | nt | nt | nt
Fc1ccc(-c2csc(NCc3ccco3)n2)cc1 | nt | i | nt | nt | nt | nt | nt | nt | nt
O=c1[nH]nc(-c2ccc(N3CCCCC3)c([N+](=O)[O-])c2)c2ccccc12 | nt | i | nt | nt | nt | nt | nt | nt | nt
CCC[C@@H]1C[C@@]1(CCC)[C@@H](NP(=O)(c1ccccc1)c1ccccc1)c1ccc(C(=O)OC)cc1 | i | i | i | ? | i | i | i | i | 22µM
CCC1C/C(=C\c2cccnc2)C(=O)/C(=C/c2cccnc2)C1 (configuration not stated) | i | i | i | 52.1µM | i | i | i | i | 31.6µM
CC(=C\C(=O)O)/C(=C\c1ccc(Br)cc1)C(=O)O | nt | i | nt | nt | nt | nt | nt | nt | nt
C=CCn1c(C)cc(C)c(C#N)c1=O | i | i | i | i | ? | i | nt | nt | nt
c1ccc(C2=Nn3c(nnc3-c3cc(-c4ccccc4)n[nH]3)SC2)cc1 | i | i | i | ? | i | i | i | ? | 20µM
OCCNc1nc(Nc2ccc(Cl)c(Cl)c2)nc2nccnc12 | nt | i | nt | nt | nt | nt | nt | nt | nt
CCc1nn2c(ncc3c(=O)n(CCN4CCOCC4)ccc32)c1-c1ccc(Cl)cc1 | nt | i | nt | nt | nt | nt | nt | nt | nt
C[C@H]1CN([C@@H](C)CO)C(=O)CCCn2nncc2CO[C@H]1CN(C)S(=O)(=O)c1ccc(Oc2ccccc2)cc1 | nt | i | i | ? | nt | nt | i | i | ?
CN(CC(=O)NC(=O)NCC(F)(F)F)CC(F)(F)F | nt | i | nt | nt | nt | nt | nt | nt | nt
O=C(NC1CCCCC1)C(c1ccc(F)cc1)N(Cc1ccco1)C(=O)Cn1nnc2ccccc21 (configuration not stated) | i | i | i | i | ? | i | nt | nt | nt
COc1ccc(N(C(=O)c2snc(C(N)=O)c2N)C(C(=O)NC2CCCC2)c2ccc(F)cc2)c(OC)c1 (configuration not stated) | i | i | i | ? | i | i | i | i | ?
CCC(C)(C)NC(=O)C(c1ccc(C)cc1)N(Cc1ccco1)C(=O)Cn1nnc2ccccc21 (configuration not stated) | i | i | i | i | i | i | nt | nt | nt
Cc1cc(O)c(-c2n[nH]c3c2C(c2cccc(O)c2)N(Cc2ccco2)C3=O)cc1Cl (configuration not stated) | nt | i | nt | nt | nt | nt | nt | nt | nt
COc1ccc(NC(=O)CCS(=O)(=O)c2cccc3nonc23)cc1 | i | i | i | i | i | i | nt | nt | nt
